Reference: PubChem BioAssay AID2158 (National Center for Advancing Translational Sciences (NCATS), 2009)
Values joined by “and” are separate entries in the source; they are usually repeats but may differ in a detail not shown here. Equal entries are not always repeated. Results filed as inconclusive are left out. Active and inactive are the calls of the source. Calls follow the shape of the dose curve; as a rule, active = well fitted inhibition curve with a large enough effect; inconclusive = small, poorly fitted or top-dose-only effect; inactive = no such curve, though single readings can be large or run the other way.

molecular target: Cruzipain (Trypanosoma cruzi) (UniProt P25779); assay: Confirmation qHTS Assay for Inhibitors of Cruzain; settings: purified cruzain, Z-FR-AMC fluorescence, 0.01% Triton; also: nearly all actives have a fitted effect of over 40% in size;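 as to Activity change, negative = inhibition: plate controls were uninhibited enzyme control for no effect and buffer wells lacking enzyme for full effect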
Description: Cruzain is a cysteine protease from the tropical parasite Trypanosoma cruzi. This assay protocol is a follow-up and confirmation of related AID 1478 (qHTS Assay for Promiscuous and Specific Inhibitors of Cruzain -- with detergent). Cruzain was assayed by the use of fluorogenic coumarin-based substrate Z-FR-AMC: proteolytic cleavage releases AMC, whose fluorescence is measured at 360 nm excitation and 450 nm emission. Purified cruzain was supplied by the labs of Prof. James McKerrow and Brian Shoichet, UC San Francisco. This assay had 0.01% Triton X-100 concentration. See following references for additional details: Jadhav A, et al. J Med Chem. 2010 Jan 14;53(1):37-51. Mott BT, et al. J Med Chem. 2010 Jan 14;53(1):52-60. Assay Provider: Shoichet, Brian; University of California, San Fancisco Screening Center PI: Austin, C.P. Screening Center: NIH Chemical Genomics Center [NCGC]
Buffer: 100 mM Sodium Acetate, pH 5.5, 5 mM DTT, Triton X-100 concentration: 0.01%. Reagents/Controls: Buffer in columns 3 and 4 as negative control (no enzyme). Substrate solution: 2 uM final concentration of Z-FR-AMC (catalog number I-1160, Bachem) dispensed throughout the plate. Enzyme: 1.5 nM Cruzain final concentration in columns 1, 2, 5-48. Column 1 is neutral (100% activity). Column 2 contained titration of covalent inhibitor K11777, starting concentration 1 mM, then 1:2 dilution in duplicate). Assay Steps: Three uL of enzyme or buffer were dispensed to 1536-well Greiner black solid bottom plates. Compounds and controls (23 nL) were transferred via Kalypsys PinTool. The plates were incubated for 15 min at room temperature, and then 1 uL of substrate solution was added to start the reaction. The plates were immediately transferred to and read 4 times every 30 seconds for 2 min on ViewLux High-throughput CCD imager (Perkin-Elmer) using 360 nm excitation and 450 nm emission fluorescence protocol. The fluorescence intensity difference between the third and the first time points (time lapse of 60 seconds) was used to compute reaction progress.
Potency is read from the fitted curve at half-maximal effect.

Chain of Cruzipain (Trypanosoma cruzi) (P25779 123-467 limits assumed): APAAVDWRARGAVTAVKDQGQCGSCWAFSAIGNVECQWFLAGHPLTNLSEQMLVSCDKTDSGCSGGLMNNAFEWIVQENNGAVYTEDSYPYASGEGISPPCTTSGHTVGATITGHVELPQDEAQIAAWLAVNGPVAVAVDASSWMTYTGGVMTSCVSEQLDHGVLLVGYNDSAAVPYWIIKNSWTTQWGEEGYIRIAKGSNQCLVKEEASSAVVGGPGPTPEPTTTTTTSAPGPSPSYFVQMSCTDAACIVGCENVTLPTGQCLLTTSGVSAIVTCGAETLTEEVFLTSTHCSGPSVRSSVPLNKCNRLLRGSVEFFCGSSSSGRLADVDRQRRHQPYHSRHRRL

Potency, active:
Cn1nc(-c2cccnc2)nc2c(=O)n(C)c(=O)nc1-2 1.12 µM, Cc1ccc(C(=O)COC(=O)CNC(=O)COc2ccccc2C)cc1C 14.1 µM, CC(C)Nc1nc(C#N)nc(Nc2ccccc2)n1 0.891 µM, N#Cc1nc(NC2CCCC2)c2ncn(-c3cc(F)cc(F)c3)c2n1 0.316 µM, Cc1ccc(C(=O)NCC(=O)OCC(=O)c2ccc3ccccc3c2)cc1 12.6 µM, O=C(COC(=O)CNC(=O)C1CCCCC1)Nc1ccccc1Cl 3.98 µM, COc1ccc(OCCn2c(CCNC(=O)C3CCCCC3)nc3ccccc32)cc1 1.12 µM, CCCn1c(SCC(=O)N2CC(=O)Nc3ccccc32)nc2ccccc21 28.2 µM, N#Cc1nc(N)nc(N(c2ccccc2)c2ccccc2)n1 3.55 µM and 3.16 µM, Cc1cc(OCCCn2c(CCNC(=O)C3CCCCC3)nc3ccccc32)ccc1Cl 1.12 µM, COc1cc(NC(=O)C(OC(=O)CNC(=O)c2ccccc2)c2ccccc2)c(OC)cc1Cl (stereo not given) 11.2 µM, CNc1nc(C#N)nc(Nc2ccccc2)n1 1.26 µM, Cn1nc(-c2ccc(Cl)cc2)nc2c(=O)n(C)c(=O)nc1-2 0.891 µM, Cn1c(=O)c2c(-c3ccccc3)n(-n3cnnc3)cc2n(C)c1=O 22.4 µM, Cc1ccc(C(=O)NCC(=O)OC(C(=O)Nc2cc(C(F)(F)F)ccc2Cl)c2ccccc2)cc1 (stereo not given) 7.94 µM, CCn1nc(-c2ccc(C)cc2)nc2c(=O)n(C)c(=O)nc1-2 2.82 µM, Cc1cccc(C(=O)NCC(=O)OCC(=O)c2ccc3ccccc3c2)c1 12.6 µM, CSCC[C@H](NC(=O)COc1ccc(Cl)cc1Cl)c1nc2ccccc2[nH]1 2.82 µM, CCn1cnc2c(Nc3cccc(Cl)c3)nc(C#N)nc21 0.0141 µM, COc1ccc(/C=C/C(=O)Nc2ccc(-n3nncc3-c3ccc(Br)cc3)cc2)cc1OC 12.6 µM, O=C(CNC(=O)c1ccc2ccccc2c1)OC(C(=O)Nc1cc(C(F)(F)F)ccc1Cl)c1ccccc1 (stereo not given) 4.47 µM

Activity change, negative = inhibition, inactive:
O=C(Cn1cc(CN(Cc2ccccc2)Cc2ccccc2)nn1)Nc1cc(C(F)(F)F)ccc1Cl -13.2%, O=C(CNC(=O)C(c1ccccc1)c1ccccc1)OCC(=O)c1ccc2ccccc2c1 28.2%, CCC(C)NC(=O)c1ccc2nc(-c3cccs3)c(-c3cccs3)nc2c1 (stereo not given) -5.12%, COc1cccc(-c2nn3c(-c4cc(C)[nH]n4)nnc3s2)c1 -5.64%, CC(C)(C)OC(=O)Cc1nnc(C(C(=O)OCc2ccccc2)c2ccccc2)o1 (stereo not given) -12.3%, CCOc1ccc(CN2C(=O)c3ccccc3Sc3ccc(C(=O)NCc4ccc5c(c4)OCO5)cc32)cc1 6.89%, COc1ccccc1CCNC(=O)CNC(=O)Cc1cccc2ccccc12 5.36%, O=C(Cn1cc(CNCc2ccccc2)nn1)Nc1cc(C(F)(F)F)ccc1Cl 3.4%, COc1ccc(-c2nn3c(-c4cc(C)[nH]n4)nnc3s2)cc1 -13.7%, CC(C)(C)OC(=O)NCC(=O)NNC(=O)c1nc2ccccc2[nH]1 2.49%, O=[N+]([O-])c1ccccc1S(=O)(=O)NCC1CCC(CNCC2CCc3ccccc3C2)CC1 (stereo not given) -5.24%, Cc1ccc(OCCCn2c(CCCNC(=O)C3CCCCC3)nc3ccccc32)cc1 -20.3%, O=C(CNC(=O)c1ccc(-c2ccccc2)cc1)OC(C(=O)Nc1cc(C(F)(F)F)ccc1Cl)c1ccccc1 (stereo not given) -19.3%, CCSc1nnc(NC(=O)/C=C/c2ccc3c(c2)OCO3)s1 -48.4%, CC(C)(C)OC(=O)NCc1nnc(-c2cc3ccccc3[nH]2)s1 -12.9%, O=C(Cn1cc(CNC(=O)c2ccccc2)nn1)Nc1cc(C(F)(F)F)ccc1Cl 2.48%, O=C(Cc1nnc(-c2cc3ccccc3[nH]2)o1)Nc1cc(C(F)(F)F)ccc1Cl -3.28%, CCCNC(=O)Cn1c(SCc2ccccc2C)nc2ccncc21 -2.3%, O=C(NCCCc1nc2ccccc2n1CCCOc1ccccc1)C1CCCCC1 -12.3%
